Our source for the Potency values is PubChem BioAssay (Tox21).

Several values for one entry are separate records, joined by “and”; a condition that tells them apart may be missing. Identical values can stand only once. Inconclusive results are not listed. Some compounds were tested as several samples or in several runs, with calls that do not always agree. Activity calls are given as the source filed them. Unless noted, calls follow the shape of the full dose curve.

Assay [1] is described as follows: Nuclear factor erythroid 2-related factor 2/antioxidant responsive element (Nrf2/ARE) small molecule agonists: qHTS cell viability counter screen in human keratinocytes (AID 1919968; active = well fitted curve in the direction sought with a large enough effect in the repeat runs; an effect the other way counts as inactive or inconclusive; also: nearly all actives have a fitted effect of over 55% in size; also: potency is read from the fitted curve at half-maximal effect). In a few lines:
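Parallel cytotoxicity read: KeratinoSens HaCaT cells, compound treatment 23 h, viability by CellTiter-Fluor fluorescence 1 h post-reagent.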

Assay [2] can be described thus: Nuclear factor erythroid 2-related factor 2/antioxidant responsive element (Nrf2/ARE) small molecule agonists: luciferase reporter gene qHTS assay in human keratinocytes (AID 1919969). Also: nearly all actives have a fitted effect of over 35% in size. A general note: Reporter assays use an easily measured gene product as a stand-in for the process of interest.
In assay [3] the target is Gonadotropin-releasing hormone receptor (Homo sapiens) (UniProt P30968). In words: Human gonadotropin-releasing hormone receptor (GnRHR) small molecule agonists, calcium flux assay in GnRHR-HEK293 cells (AID 1920063). Also: nearly all actives have a fitted effect of over 35% in size. In outline:
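Calcium flux, agonist mode, human GnRHR stably integrated in HEK293; dye 1 h at 37 C before compound; Ex/Em=480/540 kinetic read, 3 min; 15 concentrations, triplicate.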

Assay [4] has as its target KiSS-1 receptor (Homo sapiens) (UniProt Q969F8). In words: Human kisspeptin (KISS1R) small molecule agonists, calcium flux assay in KISS1R-HEK293 cells (AID 1920064; active = well fitted curve in the direction sought with a large enough effect in the repeat runs; an effect the other way counts as inactive or inconclusive). In outline:
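Triplicate 15-concentration series were applied to dye-loaded human KISS1R HEK293 cells, and agonist-evoked calcium fluorescence was captured for 3 min.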
Background: Calcium assays in cells follow changes in intracellular calcium, usually with a dye or a luminescent sensor.

Assay [5] is described as follows: G protein-coupled receptor (GPCR) small molecule agonists, calcium flux assay: HEK293 wild type cell line counter screen (AID 1920065). In outline: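 Non-specific calcium responders were flagged by adding DMSO-dissolved compounds to dye-loaded cells and reading 480/540 nm fluorescence each second for 3 min; ATP served as positive control.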
Assay [6] in a line: p53 small molecule agonists, cell-based qHTS assay with human liver microsomes (AID 1963577).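 Also: p53 response element beta-lactamase reporter cells with liver microsomes plus NADPH.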 In outline: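 Metabolically competent format: test substances, human liver microsomes and NADPH (both 0.5 mg/mL final) incubated with p53RE-bla cells 16 h at 37 C. Beta-lactamase reporter signal then quantified by fluorescence.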
(In qHTS, concentration-response curves come from the screen itself.)

Assay [7] is described as follows: p53 small molecule agonists, cell-based qHTS assay with rat liver microsomes (AID 1963578). In a few lines: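 Each plate received p53RE-bla cells, then compound, then rat liver microsomes and NADPH (both 0.5 mg/mL final). Plates were held 16 h at 37 C, and beta-lactamase activity was detected with LiveBLAzer over 2 h.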
The nature of assay [8]: p53 small molecule agonists, cell-based qHTS assay with human liver microsomes: qHTS cell viability counter screen (AID 1963579). Also: nearly all actives have a fitted effect of over 45% in size. In a few lines: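 Tox21 library compounds, delivered from DMSO stocks, were tested on p53RE-bla cells together with 0.5 mg/mL human liver microsomes and 0.5 mg/mL NADPH (final) over 16 h at 37 C; CellTiter-Glo luminescence served as the cytotoxicity measure.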

Assay [9] can be described thus: p53 small molecule agonists, cell-based qHTS assay with rat liver microsomes: qHTS cell viability counter screen (AID 1963580). Also: nearly all actives have a fitted effect of over 45% in size. In a few lines: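 After the beta-lactamase ratio was read, CellTiter-Glo was added to the same wells and luminescence measured at 30 min; cells had been treated 16 h at 37 C with compounds, rat liver microsomes and NADPH (0.5 mg/mL final each).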

Assay [10] can be described thus: p53 small molecule agonists, cell-based qHTS assay: qHTS cell viability counter screen (AID 1963581). Also: nearly all actives have a fitted effect of over 45% in size. In a few lines:
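Multiplexed with the reporter read, a CellTiter-Glo step (30 min, room temperature) gauges ATP-based viability of HCT-116 p53RE-bla cells after 16 h compound incubation at 37 C.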

Assay [11] is described as follows: p53 small molecule agonists, cell-based qHTS assay (AID 1963582; active = well fitted activation curve with a large enough effect in the signal ratio in the repeat runs, not every such curve was filed as active; the % refers to the signal ratio). In a few lines:
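Beta-lactamase reporter cells (p53RE-bla) treated with compounds for 16 h at 37 C; FRET substrate, 2 h, room temperature; fluorescence intensity.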

The target in assay [12] is 5-hydroxytryptamine receptor 2A (Homo sapiens) (UniProt P28223). In words: 5-hydroxytryptamine receptor 2A (HTR2A) small molecule antagonists, cell-based qHTS assay (AID 1963586). Also: nearly all actives have a fitted effect of over 45% in size. Also: potency is read from the fitted curve at half-maximal effect. In outline: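 CHO cells stably expressing human HTR2A were plated for 18 h at 37 C, then loaded with calcium dye for 1 h. Compounds were preincubated 5 min at room temperature before DOI (4 nM solution) was added. Kinetic fluorescence was read for 3 min.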
5-hydroxytryptamine receptor 2A (Homo sapiens), sequence (P28223 whole entry, looked up): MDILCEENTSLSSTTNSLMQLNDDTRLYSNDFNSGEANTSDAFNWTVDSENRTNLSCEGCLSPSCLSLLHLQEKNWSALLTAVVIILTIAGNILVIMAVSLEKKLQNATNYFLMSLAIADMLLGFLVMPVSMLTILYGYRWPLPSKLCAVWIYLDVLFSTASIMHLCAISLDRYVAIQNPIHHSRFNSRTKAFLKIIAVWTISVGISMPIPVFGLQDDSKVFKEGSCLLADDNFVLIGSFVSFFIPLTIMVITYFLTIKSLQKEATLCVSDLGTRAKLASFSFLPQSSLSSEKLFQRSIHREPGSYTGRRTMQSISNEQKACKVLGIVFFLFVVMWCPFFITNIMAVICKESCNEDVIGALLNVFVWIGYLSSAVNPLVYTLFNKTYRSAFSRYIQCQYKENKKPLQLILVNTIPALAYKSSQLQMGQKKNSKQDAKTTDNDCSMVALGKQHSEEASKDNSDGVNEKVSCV

Assay [13] has the same target. In words: 5-hydroxytryptamine receptor 2A (HTR2A) small molecule agonists, cell-based qHTS assay (AID 1963587). Also: nearly all actives have a fitted effect of over 30% in size. Also: potency is read from the fitted curve at half-maximal effect. In outline:
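CHO cells stably expressing human HTR2A, plated 18 h, loaded with calcium dye 1 h at 37 C. Agonist mode: compounds added and intracellular calcium fluorescence recorded kinetically for 2 min at 1 sec intervals.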

Assay [14] concerns the target Muscarinic acetylcholine receptor M1 (Homo sapiens) (UniProt P11229). The assay is described as follows: Cholinergic receptor muscarinic 1 (CHRM1) small molecule antagonists, cell-based qHTS assay (AID 1963588). Also: nearly all actives have a fitted effect of over 40% in size. In outline:
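Compounds were tested at 15 concentrations in three independent runs. Dye-loaded CHRM1-CHO cells were exposed 5 min at room temperature before stimulation by acetylcholine added at 50nM. Intracellular calcium was read kinetically on FDSS for 3 min.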

The target is the same in assay [15]. In words: Cholinergic receptor muscarinic 1 (CHRM1) small molecule agonists, cell-based qHTS assay (AID 1963589). Also: nearly all actives have a fitted effect of over 35% in size. In outline: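 qHTS, 15-point titration, 3 independent runs: compounds pin-transferred onto dye-loaded CHRM1-CHO cells (human M1), calcium fluorescence followed every second to detect agonism.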
The nature of assay [16]: cAMP Responsive Elements (CRE) small molecule agonists, cell-based qHTS assay (AID 1963590). In outline:
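Quantitative HTS for CRE agonists: HEK 293T CRE-bla cells, overnight plating, 3 h compound incubation at 37 C/5% CO2, then 2 h room-temperature LiveBLAzer B/G FRET substrate loading.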

Assay [17] can be described thus: cAMP Responsive Elements (CRE) small molecule antagonists, cell-based qHTS assay (AID 1963591; active = well fitted inhibition curve with a large enough effect in the signal ratio in the repeat runs, not every such curve was filed as active; the % refers to the signal ratio). In a few lines:
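Fluorescence intensity from cleaved LiveBLAzer B/G substrate (2 h, room temperature) quantified CRE-bla activity in HEK 293T cells exposed 3 h to compound with 0.25 uM final NKH477.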

Assay [18] deals with D(2) dopamine receptor (Homo sapiens) (UniProt P14416). In words: Dopamine D2 receptor (DRD2) small molecule agonists, cell-based qHTS assay (AID 1963594). Also: nearly all actives have a fitted effect of over 35% in size. In outline:
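HEK293 cells stably expressing human DRD2, pre-treated with PDE inhibitor Ro20-1724 (0.1 mM final) and compound 10 min at room temperature, then stimulated with NKH477 (200nM […]) for 30 min. cAMP read by HTRF (665/620 nm).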

Assay [19] has the same target. In words: Dopamine D2 receptor (DRD2) small molecule antagonists, cell-based qHTS assay (AID 1963595; active = well fitted inhibition curve with a large enough effect in the signal ratio in the repeat runs, with a control signal flat; the % refers to the signal ratio). In outline:
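Human DRD2 antagonist qHTS measuring cAMP by HTRF. The cells are exposed to compound for 10 min, then to NKH477 (200 nM) and quinpirole (12 nM) for 30 min at RT, with Ro20-1724 (0.1 mM) present throughout.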

Assay [20] addresses Beta-2 adrenergic receptor (Homo sapiens) (UniProt P07550). In words: Adrenergic beta2 receptor (ADRB2) small molecule antagonists, cell-based qHTS assay (AID 1963592). Also: series mostly up to about 92 µM; nearly all actives have a fitted effect of over 50% in size. In a few lines: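 Assay format: CHO-ADRB2 cells, 18-20hr seeding at 37C/5% CO2, then compound plus 1nM isoproterenol agonist mix for 0.5hr RT. Homogeneous time-resolved fluorescence cAMP detection after 1hr, expressed as 665/615 nm ratio.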

Gonadotropin-releasing hormone receptor (Homo sapiens), sequence (P30968 whole entry, looked up): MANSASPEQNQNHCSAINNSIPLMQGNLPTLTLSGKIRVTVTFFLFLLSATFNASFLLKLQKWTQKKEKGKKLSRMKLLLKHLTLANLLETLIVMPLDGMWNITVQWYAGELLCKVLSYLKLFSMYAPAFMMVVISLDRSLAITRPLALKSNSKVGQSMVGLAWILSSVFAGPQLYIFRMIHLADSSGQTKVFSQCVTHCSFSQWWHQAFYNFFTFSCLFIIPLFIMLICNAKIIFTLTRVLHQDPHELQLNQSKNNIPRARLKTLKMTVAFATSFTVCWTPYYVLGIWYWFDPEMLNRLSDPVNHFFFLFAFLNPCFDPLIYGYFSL
Muscarinic acetylcholine receptor M1 (Homo sapiens), sequence (P11229 whole entry, looked up): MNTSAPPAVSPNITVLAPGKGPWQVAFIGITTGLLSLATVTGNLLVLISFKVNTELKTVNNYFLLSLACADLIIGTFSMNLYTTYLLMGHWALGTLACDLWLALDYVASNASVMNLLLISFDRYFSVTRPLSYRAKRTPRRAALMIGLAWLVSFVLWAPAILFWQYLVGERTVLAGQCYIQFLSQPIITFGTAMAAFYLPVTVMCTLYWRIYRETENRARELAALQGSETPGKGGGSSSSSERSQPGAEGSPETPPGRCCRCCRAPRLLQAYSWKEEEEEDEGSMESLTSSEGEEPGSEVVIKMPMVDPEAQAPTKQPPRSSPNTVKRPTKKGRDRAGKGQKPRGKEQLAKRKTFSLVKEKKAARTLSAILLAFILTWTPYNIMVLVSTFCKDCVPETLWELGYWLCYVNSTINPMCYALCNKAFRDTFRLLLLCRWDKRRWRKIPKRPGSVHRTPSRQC
Beta-2 adrenergic receptor (Homo sapiens), sequence (P07550 whole entry, looked up): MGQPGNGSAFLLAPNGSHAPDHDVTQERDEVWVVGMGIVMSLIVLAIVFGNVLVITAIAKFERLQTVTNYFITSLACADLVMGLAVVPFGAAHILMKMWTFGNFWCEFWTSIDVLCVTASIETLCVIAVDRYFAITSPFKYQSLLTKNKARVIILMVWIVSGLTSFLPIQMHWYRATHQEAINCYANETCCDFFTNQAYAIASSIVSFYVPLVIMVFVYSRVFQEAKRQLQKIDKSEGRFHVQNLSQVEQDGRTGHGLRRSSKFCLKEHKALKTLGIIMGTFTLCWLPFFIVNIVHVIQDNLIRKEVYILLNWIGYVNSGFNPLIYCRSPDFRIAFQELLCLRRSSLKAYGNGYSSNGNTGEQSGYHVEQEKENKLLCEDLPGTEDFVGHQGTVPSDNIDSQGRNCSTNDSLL
KiSS-1 receptor (Homo sapiens), sequence (Q969F8 whole entry, looked up): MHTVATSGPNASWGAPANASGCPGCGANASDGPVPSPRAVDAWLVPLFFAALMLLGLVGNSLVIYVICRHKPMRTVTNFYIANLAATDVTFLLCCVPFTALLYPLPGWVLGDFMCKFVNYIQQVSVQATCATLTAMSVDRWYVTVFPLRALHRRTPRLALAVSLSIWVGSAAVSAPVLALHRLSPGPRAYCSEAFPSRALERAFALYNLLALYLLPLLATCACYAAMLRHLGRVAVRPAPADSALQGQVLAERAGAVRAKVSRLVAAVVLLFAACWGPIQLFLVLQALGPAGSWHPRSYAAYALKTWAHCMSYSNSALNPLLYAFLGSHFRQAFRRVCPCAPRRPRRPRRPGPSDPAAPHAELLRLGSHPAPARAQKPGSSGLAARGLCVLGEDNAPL
D(2) dopamine receptor (Homo sapiens), sequence (P14416 whole entry, looked up): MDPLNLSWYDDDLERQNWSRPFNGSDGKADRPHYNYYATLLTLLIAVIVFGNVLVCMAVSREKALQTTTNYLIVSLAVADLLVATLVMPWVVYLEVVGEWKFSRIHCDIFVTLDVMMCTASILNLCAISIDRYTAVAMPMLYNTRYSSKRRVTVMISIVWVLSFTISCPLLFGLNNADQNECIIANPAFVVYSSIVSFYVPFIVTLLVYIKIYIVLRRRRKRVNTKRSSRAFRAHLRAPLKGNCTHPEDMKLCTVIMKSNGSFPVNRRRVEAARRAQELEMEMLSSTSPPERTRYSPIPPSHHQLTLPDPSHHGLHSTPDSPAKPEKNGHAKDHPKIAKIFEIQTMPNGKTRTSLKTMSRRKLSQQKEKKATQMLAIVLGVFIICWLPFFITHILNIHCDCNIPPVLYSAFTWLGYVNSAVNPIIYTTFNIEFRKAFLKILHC

`O=Cc1ccccc1O`: the Potency entry in assay [1], in assay [2], in assay [3], in assay [4], in assay [5] and in [6] was “inactive” in each case. Further, the Potency result in assay [7], in [8], in [9], in assay [10], in [11] and in assay [12] was “inactive” each time. Further, the Potency entry in [13], in assay [14], in assay [15], in assay [16], in assay [17] and in [18] was “inactive” each time. In addition, the Potency entry in [19] was “inactive”.

For the molecule `Nc1nc2ncc(CNc3ccc(C(=O)N[C@@H](CCC(=O)O)C(=O)O)cc3)nc2c(=O)[nH]1`, the Potency entry in assay [1], in assay [2], in assay [3], in assay [4], in [5] and in assay [6] was “inactive” throughout. Further, the Potency entry in assay [7], in [8], in [9], in assay [10], in assay [11] and in assay [12] was “inactive” throughout. Moreover, the Potency entry in [13], in assay [14], in assay [15], in assay [16], in assay [17] and in [18] was “inactive” each time. In addition, the Potency result in assay [19] is “inactive”.

Consider `C=C(C)C(=O)OCCC[Si](OC)(OC)OC`, for which the Potency result in [1], in assay [2], in assay [3], in assay [4], in [5] and in assay [6] was “inactive” throughout. Further, the Potency result in [7], in [8], in [9], in assay [10], in assay [11] and in assay [12] was “inactive” throughout. Also, the Potency result in [13], in assay [14], in assay [15], in assay [16], in assay [17] and in assay [20] was “inactive” each time. The Potency result in assay [18] and in assay [19] was “inactive” in each case.

As for `NCCNc1cccc2ccccc12`, the Potency in assay [1] was 54.4 µM (active) and inactive; in [12], 2.9 nM (active); in [13] it was 389 nM (active) and 1.2 nM (active) and 19 nM (active). Also, the Potency entry in assay [2], in assay [3], in assay [4], in [5], in [6] and in assay [7] was “inactive” in each case. Moreover, the Potency entry in [8], in assay [9], in [10], in [11], in assay [14] and in [15] was “inactive” each time. For the same molecule, the Potency entry in assay [17] and in assay [19] was “inactive” throughout.

Consider `CC(=O)NS(=O)(=O)c1ccc(N)cc1`, for which the Potency result in [1], in [2], in assay [3], in assay [4], in assay [5] and in [6] was “inactive” each time. Besides, the Potency entry in [7], in [8], in assay [9], in assay [10], in [11] and in [12] was “inactive” each time. Further, the Potency result in assay [13], in [14], in assay [15], in assay [16], in assay [17] and in assay [20] was “inactive” throughout. Also, the Potency entry in assay [18] and in assay [19] was “inactive” each time.

On to `CCCCCCCCCCC(CO)CCCCCCCC` (stereo not given), for which the Potency result in assay [1], in [2], in assay [3], in [4], in assay [5] and in [6] was “inactive” each time. For the same molecule, the Potency result in assay [7], in assay [8], in [9], in assay [10], in assay [11] and in assay [12] was “inactive” in each case. Further, the Potency entry in assay [13], in assay [14], in assay [15], in assay [16], in assay [17] and in assay [20] was “inactive” in each case. Moreover, the Potency result in assay [18] and in [19] was “inactive” in each case.

Take `CCCCC/C(C=O)=C\c1ccccc1`: the Potency result in [1], in [2], in assay [3], in [4], in assay [5] and in assay [6] was “inactive” throughout. The Potency entry in assay [7], in [8], in assay [9], in assay [10], in assay [11] and in [12] was “inactive” in each case. In addition, the Potency entry in assay [13], in assay [14], in assay [15], in [16], in assay [17] and in [20] was “inactive” each time. Further, the Potency result in [18] and in assay [19] was “inactive” in each case.
